# Bioassay records as filed in PubChem BioAssay.
# The list is not random: actives were taken first. Their share in the collection is about 4.2%.
# MITF act: activators of MITF-driven TRPM1 promoter reporter, primary screen, cell-based, SK-MEL-5, luciferase, single point; SK-MEL-5 TRPM1-promoter luciferase, 24 h; % of positive control, neutral wells = 0; 0.75% of 300,000 active; activation, % at 12.5 µM;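 active means mean activation of at least 80% with every replicate also reaching 80%; inconclusive means mean reaches 80% but some replicate falls short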;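 further: 0% = neutral control wells and 100% = parthenolide positive control wells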
# AHR act: AHR activators, primary screen, cell-based, luminescence, luciferase reporter, human; Aryl hydrocarbon receptor (Homo sapiens), P35869; AHR-responsive luciferase reporter cells; activation, % at 5 µM; 2.5% of 320,000 active; AID 2796, 2010; in the data active means activation above about 47%;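 further: 0% = vehicle wells and 100% = reference agonist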
# Target sequence (P35869 whole entry, looked up): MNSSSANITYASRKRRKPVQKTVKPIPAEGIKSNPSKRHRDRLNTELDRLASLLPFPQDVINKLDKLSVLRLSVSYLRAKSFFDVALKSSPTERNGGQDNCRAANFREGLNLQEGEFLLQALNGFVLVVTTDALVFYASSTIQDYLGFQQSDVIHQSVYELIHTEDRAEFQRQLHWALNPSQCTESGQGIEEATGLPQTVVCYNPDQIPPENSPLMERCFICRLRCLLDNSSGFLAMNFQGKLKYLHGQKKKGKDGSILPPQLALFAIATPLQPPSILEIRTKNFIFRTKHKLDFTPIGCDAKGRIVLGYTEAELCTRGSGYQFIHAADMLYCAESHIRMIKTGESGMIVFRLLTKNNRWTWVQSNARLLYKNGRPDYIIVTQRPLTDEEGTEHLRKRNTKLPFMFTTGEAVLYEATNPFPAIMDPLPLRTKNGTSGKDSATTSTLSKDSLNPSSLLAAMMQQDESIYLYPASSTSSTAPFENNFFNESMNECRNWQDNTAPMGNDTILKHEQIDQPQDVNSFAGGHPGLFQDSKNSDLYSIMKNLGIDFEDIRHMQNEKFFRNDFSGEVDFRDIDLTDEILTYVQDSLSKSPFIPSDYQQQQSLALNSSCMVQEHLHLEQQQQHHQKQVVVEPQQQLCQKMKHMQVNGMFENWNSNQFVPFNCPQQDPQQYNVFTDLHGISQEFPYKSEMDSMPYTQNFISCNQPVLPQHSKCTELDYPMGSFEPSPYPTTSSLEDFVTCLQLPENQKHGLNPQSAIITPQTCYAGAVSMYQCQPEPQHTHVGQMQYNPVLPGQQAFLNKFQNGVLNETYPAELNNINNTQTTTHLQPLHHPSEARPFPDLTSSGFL
# esBAF inh: Bmi1 luciferase reporter increase in mESCs, primary screen, esBAF inhibitor project, mouse ES cells, Bmi1 luciferase knock-in, single point. reporter increase, % at 12.5 µM. 24 h; 100% = twice the neutral-well signal. 2% of 350,000 active; in the data active means activation above about 40%; inconclusive means no clear call, values can overlap the other calls;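 further: 0% = median of the plate's neutral control wells and 100% = double that signal; a rise in the Bmi1 reporter signal indicates esBAF inhibition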
# GAA850 FXN act: FXN promoter activators, primary screen, cell-based, luciferase luminescence, HEK293 lucGAA850 | HEK293 lucGAA850 FXN promoter luciferase reporter, 24 h; percent of 10 µM SAHA response | activation, % at 6 µM | 0.56% of 360,000 active | AID 540364, 2011;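 active means activation above the average of all compounds screened plus 3 SD, cutoff fixed separately per campaign, cut at about 7.5% in these data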;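 further: 0% = DMSO wells and 100% = 10 µM SAHA wells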
# Wnt bcat act: Wnt/beta-catenin pathway activators, primary screen, cell-based, plate reader, single point. Wnt/beta-catenin reporter cell assay, activator. activation, % at 9.35 µM. 1.2% of 300,000 active; in the data active means activation above about 30%, passing the limit was not always enough; inconclusive means no clear call, values can overlap the other calls;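 further: 0% = neutral control wells and 100% = positive control wells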
# Active calls of the source: *; u = inconclusive; x = not tested or not shown.
SMILES,MITF act,AHR act,esBAF inh,GAA850 FXN act,Wnt bcat act
Cc1ccc(S(=O)(=O)N(C)C[C@H]2OCCCC[C@H](C)Oc3ccc(NC(=O)c4ccccc4)cc3C(=O)N([C@H](C)CO)C[C@@H]2C)cc1,x,x,-2,x,x
CCCNC(=O)Nc1ccc2c(c1)C(=O)N(C)C[C@@H](OC)[C@@H](C)CN(CCC(F)(F)F)[C@H](C)CO2,x,x,-1,x,x
Cc1cc2c(NC(=O)CCCC(=O)O)cccc2nn1,x,-1,x,0,1
CCc1ccc(S(=O)(=O)Nc2ccc(-c3ccc4nncn4n3)cc2)s1,-10,0,-10,5,0
C/C(=N\NC(=O)c1ccccc1O)c1ccc(NC(=O)Cc2ccccc2)cc1,8,52*,36,6,9
COc1ccc(CNC(=O)C(=O)NCC(c2ccco2)N2CCOCC2)cc1 (stereo not drawn),3,0,6,0,40*
COc1ccccc1NC(=O)Nc1cnccn1,-27,-1,0,5,-7
C/C(=N/NC(=O)CC1N=C(Cc2ccccc2)NNC1=O)c1cccnc1 (stereo not drawn),-9,62*,x,2,-1
COc1ccccc1-c1cn(CC[C@H]2CC[C@H](NC(=O)Cc3ccccn3)[C@@H](CO)O2)nn1,x,x,3,x,x
Cc1ccc(-c2nc3ccc(Cl)cn3c2Cc2ccccc2C(F)(F)F)cc1,x,x,2,x,26
Brc1ccc(-c2nnc(-c3ccco3)o2)cc1,u,-2,60*,4,x
CC(C)NC(=O)Nc1ccc2c(c1)CC(=O)N([C@H](C)CO)C[C@@H](C)[C@@H](CN(C)S(=O)(=O)c1ccccc1)O2,x,x,-4,x,x
C[C@@H]1CN([C@H](C)CO)C(=O)c2cc(NC(=O)c3ccncc3)ccc2O[C@H]1CN(C)Cc1ccc2c(c1)OCO2,x,x,-5,x,x
Clc1ccc(Cn2cc(/C=N/n3cnnc3)c3ccccc32)c(Cl)c1,-15,7,x,5,x
Cc1ccc(Nc2c(N)c(=O)oc3ccccc23)cc1,x,29,x,-1,26
CCOc1cc(CNc2ccc3cn[nH]c3c2)ccc1OC,-5,53*,6,1,x
N#Cc1c(-c2cccc(Br)c2)cc(-c2cccnc2)nc1N,-3,23,x,0,x
COc1ccc(NC(=O)Nc2ccc(OC)cc2)cc1,62,1,60*,5,x
O=C(N/N=C\c1c(O)ccc2ccccc12)c1cncc(Br)c1,x,67*,-59,-7,0
Cc1noc(C)c1C(=O)Nc1nc2ccc(Cl)cc2s1,50,12,31,5,11
O=C(Cn1nnc(-c2cccs2)n1)N1CCOCC1,-8,0,x,3,1
CCCCCCC#Cc1cncc(C(=O)NNC(=O)Nc2cc(Cl)cc(Cl)c2)c1,x,0,x,1,42*
Cc1ccc(/C=C/C(=O)c2ccc(N3CCOCC3)cc2)s1,91*,-3,x,4,11
CC(C)C(=O)Nc1ccc2c(c1)C(=O)N(C)[C@H]1CC[C@@H](CC(=O)NCCc3ccccc3)O[C@@H]1CO2,x,x,-1,x,x
Cc1cc2cccc(C)c2nc1SCC(=O)NNC(=O)c1ccco1,-9,52*,-6,1,-3
SMILES,MITF act,AHR act,esBAF inh,GAA850 FXN act,Wnt bcat act
S=C(Nc1ccc(Cl)cc1Cl)NC1CCCCC1,107*,4,84*,0,x
Cc1csc(NC(=O)c2cc3c(C)nn(Cc4ccccc4Cl)c3s2)n1,7,47*,7,1,x
COc1cc(C(=O)Nc2nncs2)cc(OC)c1OC,4,16,-12,0,5
Cc1cc(OC(C)C(N)=O)nc(-c2ccccc2)n1 (stereo not drawn),-4,13,10,1,39*
COc1ccc(C(=O)N=c2sc3c(C)ccc(OC)c3n2C)cc1OC,99*,21,36,6,u
S=C(N/N=C/c1cccc2ccccc12)Nc1cccc(Cl)c1,x,48*,-7,1,0
COc1ccccc1CNC(=O)C[C@H]1C[C@@H]2c3cc(NS(=O)(=O)c4ccc(F)cc4)ccc3O[C@@H]2[C@@H](CO)O1,x,x,14,x,x
CC(=O)Nc1cccc(NC(=O)Nc2cccc3ccccc23)c1,-2,9,1,-1,2
CCOc1ccc(/C(O)=C2/C(=O)C(=O)N(CCCn3ccnc3)C2c2cccs2)cc1Cl (stereo not drawn),x,-1,56*,3,18
C[C@@H]1CN([C@@H](C)CO)C(=O)c2cc(NC(=O)CCCN(C)C)ccc2O[C@@H]1CN(C)S(C)(=O)=O,x,x,3,x,x
COc1cc(OC)cc(-c2nnc(Nc3nc4c(F)cccc4s3)o2)c1,-11,0,-21,1,x
CN=c1sc2ccccc2n1CC(O)c1ccccc1 (stereo not drawn),-6,63*,x,0,-2
C[C@H]1CN([C@@H](C)CO)C(=O)c2cc(-c3ccncc3)cnc2O[C@@H]1CN(C)Cc1ccc(Oc2ccccc2)cc1,x,x,-5,x,x
COc1ccc(-c2nc(SCC(=O)Nc3nccs3)c(-c3ccc(Cl)cc3)[nH]2)cc1,x,72*,9,-7,-7
C[C@@H]1CCCCO[C@@H](CN(C)Cc2ccc3c(c2)OCO3)[C@H](C)CN([C@H](C)CO)C(=O)c2cc(NC(=O)Nc3ccccc3)ccc2O1,x,x,2,x,x
O=C(Cc1ccccc1)N/N=C/c1ccc(OC(=O)/C=C\c2ccco2)cc1,-8,1,-1,0,104*
CCNc1nc(C#N)nc2c1ncn2-c1cc(F)cc(F)c1,0,4,0,-1,-1
Cc1nn(-c2ccccc2)c2nc3c(cc12)C(=O)CCC3,5,55*,x,3,-2
CCn1c(C)cc(C(=O)COC(=O)c2cccnc2SC)c1C,27,0,53*,4,17
CCS(=O)(=O)Nc1ccc2c(c1)C(=O)N(C)[C@@H]1CC[C@H](CC(=O)NCc3ccccc3F)O[C@@H]1CO2,x,x,-3,x,x
COc1ccccc1NC(=O)N[C@@H]1C=C[C@@H](CC(=O)N2CCC(Cc3ccccc3)CC2)O[C@H]1CO,x,x,4,x,x
S=c1[nH]nc(-c2ccncc2)n1/N=C/c1cn(-c2ccccc2)nc1-c1ccccc1,x,2,x,2,37*
c1csc(-c2nnsc2-c2nc3ccccc3[nH]2)c1,-4,25,40*,6,23
CCC(=O)N1[C@H](CN(C)C(C)=O)[C@@H](c2ccc(C3=CCCC3)cc2)[C@@H]1CO,x,x,-4,x,x
COc1ccc(C(=O)Nc2cccc3c2CCCC3)cc1,x,15,48*,-4,3
C[C@H](CO)N1C[C@H](C)[C@@H](CN(C)C(=O)NC2CCCC2)Oc2ncc(-c3ccccc3)cc2C1=O,x,x,0,x,x
Cc1ccc(C(=O)Nc2nc(=O)n(C(=O)c3ccccc3C)s2)cc1,22,6,60*,2,x
